Screening results from PubChem.
An excerpt weighted towards active compounds, which were near 3.9% of everything screened.
aSyn 5UTR inh: MLPCN primary screen, SNCA 5' untranslated region; hit rate 0.82% among 300,000; inhibition, % (tested at 7.5 µM); alpha-synuclein 5'UTR reporter, inhibitor activity; in the data active means inhibition above about 60%;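 further: H4 neuroglioblastoma cells stably carrying SNCA 5'UTR luciferase fusion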
HSP90 refold inh: HSP90 inhibitors, primary screen, cell lysate, luminescence; Heat shock protein HSP 90 (rabbit reticulocyte lysate; luciferase refolding); Rabbit reticulocyte lysate, luciferase refolding luminescence, 3 h; hit rate 0.91% among 290,000; inhibition, % at 5.6 µM;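 active means inhibition above the screen-wide mean plus 3 SD, computed separately per campaign, cut at about 16% in these data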;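 further: inhibitors lower the luminescence because luciferase stays unfolded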
C8 TRAIL sens: viability loss with TRAIL in NB7+C8 cells, primary screen, TRAIL sensitizer project, cell-based, ATPlite luminescence | hit rate 1% among 360,000 | inhibition (viability loss, TRAIL sensitization), % at 10 µM;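 active means compounds causing at least 50% loss of cell viability in the single-dose screen, relative to plate controls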
TROY NFkB inh: inhibitors of TROY-driven NF-kB signaling, primary screen, Q293 LMP1-TROYcd cells, NF-kB luciferase, uHTS; Q293 LMP1-TROYcd NF-kB luciferase reporter, 4 h; inhibition, % at 10 µM; hit rate 0.98% among 360,000; AID 1347056, 2019;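 active means compounds whose plate-normalised and pattern-corrected inhibition of the luciferase reporter signal at the single screening dose is 50% or more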
HIF-2a block: HIF-2a reporter inhibitors, primary screen, luminescence, 786-0 RCC cells; 786-0 RCC cells HIF-2a reporter, luciferase luminescence, overnight; inhibition, % at 18.8 µM; hit rate 0.72% among 360,000;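 active means inhibition of the luminescence signal of 40% or more relative to plate controls, in a single-dose primary screen at 18.75 µM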
TWEAK Fn14 block: inhibitors of TWEAK-Fn14 signaling, primary screen, luciferase reporter cells, uHTS. TWEAK-stimulated Fn14 reporter cells, luciferase luminescence, 8 h. inhibition, % at 10 µM. hit rate 2% among 360,000; in the data active means inhibition above about 50%
HSP90 inh confirm: HSP90 inhibitors, confirmation, cell lysate, luminescence; shares compounds with HSP90 refold inh; inhibition, % at 5.9 µM; hit rate 64% among 2,300; rabbit reticulocyte lysate, luciferase refolding luminescence, 3 h; in the data active means inhibition above about 18%
luciferase ctr: firefly luciferase inhibitors, HSP90 counter-screen, confirmation, artefact control for HSP90 inhibitor project, biochemical, luminescence, triplicate; inhibition, % at 5.9 µM; hit rate 48% among 2,300; AID 1847, 2009; shares compounds with HSP90 refold inh; purified native firefly luciferase;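 active means inhibition above the mean inhibition of all tested sample wells plus 3 SD, cut at about 10% in these data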
Target sequence (P08659 whole entry, looked up): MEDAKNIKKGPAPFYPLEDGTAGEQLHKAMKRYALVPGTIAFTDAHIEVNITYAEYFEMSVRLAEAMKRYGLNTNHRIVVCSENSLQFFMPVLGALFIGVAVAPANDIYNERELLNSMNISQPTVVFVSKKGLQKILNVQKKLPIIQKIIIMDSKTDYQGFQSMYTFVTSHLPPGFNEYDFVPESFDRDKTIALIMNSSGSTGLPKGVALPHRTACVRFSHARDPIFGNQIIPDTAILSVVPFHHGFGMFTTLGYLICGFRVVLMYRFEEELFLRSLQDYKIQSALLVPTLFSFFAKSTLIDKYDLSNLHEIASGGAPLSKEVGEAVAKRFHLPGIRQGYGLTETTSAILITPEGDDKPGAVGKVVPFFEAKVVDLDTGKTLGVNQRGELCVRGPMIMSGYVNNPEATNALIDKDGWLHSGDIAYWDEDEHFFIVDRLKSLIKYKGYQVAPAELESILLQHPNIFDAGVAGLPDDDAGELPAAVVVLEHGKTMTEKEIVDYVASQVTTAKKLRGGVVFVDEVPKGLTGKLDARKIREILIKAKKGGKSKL
Mdm2 MdmX conf: retested Mdm2-MdmX interaction blockers, confirmation, cell-based, luminescence, single concentration, set 2; shares compounds with HIF-2a block; SaOS-2 split-luciferase Mdm2/MdmX complementation; inhibition, % at 8 µM; hit rate 99% among 740;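 active means mean inhibition of the luminescence signal across two replicates at or above 26 percent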
HIF-2a conf: HIF-2a reporter inhibitor retest, confirmation, luminescence, 786-0 RCC cells; AID 651580, 2012; hit rate 56% among 1,800; shares compounds with HIF-2a block; inhibition, % at 18.8 µM; HIF-2a luciferase reporter luminescence, overnight;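 active means mean inhibition across four replicates of at least 40 percent at the single tested concentration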
HIF-1a counter: HIF-1a luciferase reporter signal reduction – MiaPaCa-2 cells, single concentration, counter-screen for HIF-2a inhibitor project, confirmation; hit rate 72% among 1,800; inhibition, % at 18.8 µM; MiaPaCa-2 HIF-1a luciferase reporter, desferoxamine, overnight; AID 651589, 2012; shares compounds with HIF-2a block;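 active means mean inhibition of the reporter signal across four replicates at the single tested dose of 50% or more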
Large screens that a line does not name were inactive (follow-up assays come after a bar, where shown).

COc1ccc(N2CCN(C(=O)CC(C)S(=O)(=O)c3ccc4c(c3)NC(=O)CO4)CC2)cc1 (stereo not drawn)	none
O=C(NCc1ccc(Cl)cc1)N1CCN(S(=O)(=O)c2ccccc2)CC1	HSP90 refold inh 38 | HSP90 inh confirm inactive | luciferase ctr inactive
O=C(/C=C/c1cccc(F)c1)c1ccc(N2CCOCC2)cc1	none
O=C(/C=C/c1cccs1)c1ccc(N2CCOCC2)cc1	HSP90 refold inh 31, C8 TRAIL sens 76, TROY NFkB inh 75, TWEAK Fn14 block 89 | HSP90 inh confirm 58 | luciferase ctr 69
COc1ccc(C(=O)/C=C/c2ccccc2)c(O)c1	none
Cc1cccc(C)c1NC(=O)/C(C#N)=C/c1ccc(-c2ccc(C(=O)O)cc2)o1	HSP90 refold inh 34 | HSP90 inh confirm 36 | luciferase ctr inactive
NC(C(=O)O)C1CC(Cl)=NO1 (stereo not drawn)	none (no result: C8 TRAIL sens, TROY NFkB inh, HIF-2a block, TWEAK Fn14 block)
COc1ccc(OCc2cccc(C(=O)Nn3cc([N+](=O)[O-])cn3)c2)cc1	HSP90 refold inh 18, HIF-2a block 62 | HSP90 inh confirm 62 | luciferase ctr 28 | HIF-2a conf 84 | HIF-1a counter inactive
CCC(C(=O)c1ccc(O)cc1)c1ccccc1 (stereo not drawn)	none
Cc1c(C(=O)Nc2ccc3c(c2)OCCO3)cnn1C	HSP90 refold inh 35, TROY NFkB inh 73, TWEAK Fn14 block 91 | HSP90 inh confirm 57 | luciferase ctr 60
COc1ccc(OCc2cccc(C(=O)Nc3cc(C)on3)c2)cc1	aSyn 5UTR inh 66, HSP90 refold inh 40, HIF-2a block 66 | HSP90 inh confirm 65 | luciferase ctr 58 | HIF-2a conf 68 | HIF-1a counter inactive
CCn1cnc2cc(NCc3nc4ccccc4n3Cc3ccccc3)ccc21	HSP90 refold inh 48, TROY NFkB inh 80, TWEAK Fn14 block 81 | HSP90 inh confirm 47 | luciferase ctr 40
CC(C)(C)C1CCC(=NNC(=O)c2cc3c(s2)CCCC3)CC1 (stereo not drawn)	none
CN(Cc1ccccc1)C(=O)c1ccc(NC(=O)Cc2ccc(NC(=O)C3CCCN(C(=O)C4CC4)C3)cc2)cc1 (stereo not drawn)	none (no result: aSyn 5UTR inh, HSP90 refold inh)
Cc1cccnc1C(NC(=O)C1CCN(Cc2ccc(Oc3ccccc3)cc2)CC1)c1ccccc1 (stereo not drawn)	none (no result: aSyn 5UTR inh, HSP90 refold inh)
CC(=O)Oc1cc(OC(C)=O)c2c(C)cc(=O)oc2c1	HSP90 refold inh 21 | HSP90 inh confirm inactive | luciferase ctr inactive
O=C1c2c(-c3ccc(Br)cc3)noc2CCN1Cc1cn(Cc2cccnc2)nn1	none (no result: aSyn 5UTR inh, HSP90 refold inh, TROY NFkB inh, TWEAK Fn14 block)
Cc1ccc(C(=O)Nc2ccc3ncccc3c2)cc1	aSyn 5UTR inh 84, HSP90 refold inh 50, C8 TRAIL sens 90, TROY NFkB inh 56, HIF-2a block 43, TWEAK Fn14 block 94 | HSP90 inh confirm 71 | luciferase ctr 58 | HIF-2a conf 51 | HIF-1a counter inactive
COc1ccc(OCc2cccc(C(=O)NN)c2)cc1	aSyn 5UTR inh 67, HSP90 refold inh 44, HIF-2a block 61 | HSP90 inh confirm 54 | luciferase ctr 30 | HIF-2a conf 70 | HIF-1a counter inactive
O=C(/C=C/c1ccco1)NCCc1ccccc1	none
COc1ccc(NC(C)=O)cc1NC(C)C(=O)Nc1ccc(S(=O)(=O)N2CCCCC2)cc1 (stereo not drawn)	none (no result: aSyn 5UTR inh, HSP90 refold inh)
C[n+]1c(/C=C/c2ccc(O)cc2)ccc2ccccc21	none
CC(C)[C@H](NC(=O)c1ccccc1)C(=O)NC1=NCCS1	none (no result: aSyn 5UTR inh, HSP90 refold inh)
CS(=O)(=O)c1ccc(C(=O)OCC(=O)Nc2cccnc2Cl)cc1[N+](=O)[O-]	none (no result: aSyn 5UTR inh, HSP90 refold inh)
Cn1nc(CC(=O)N2CCN(c3ccccc3)CC2)c2ccccc2c1=O	none
O=C(Nc1nc2ccccc2[nH]1)c1ccc(OC(F)F)cc1	HSP90 refold inh 37, C8 TRAIL sens 83 | HSP90 inh confirm 58 | luciferase ctr 53
O=C(/C=C/c1c(F)cccc1Cl)c1ccc(O)cc1	HSP90 refold inh 24, TWEAK Fn14 block 61 | HSP90 inh confirm inactive | luciferase ctr inactive | Mdm2 MdmX conf 50
CCOc1ccc(OCc2cccc(C(=O)N3CCOCC3)c2)cc1	aSyn 5UTR inh 102, HSP90 refold inh 61, C8 TRAIL sens 65, HIF-2a block 65 | HSP90 inh confirm 70 | luciferase ctr 73 | HIF-2a conf 77 | HIF-1a counter inactive
Cc1nc(N)sc1-c1csc(N(C)c2ccc(O)cc2)n1	HSP90 refold inh 27 | HSP90 inh confirm inactive | luciferase ctr inactive
CCn1nc(C(=O)NCc2nnc3ccccn23)c2ccccc2c1=O	none (no result: aSyn 5UTR inh, HSP90 refold inh)
CCOc1ccc(OCc2cccc(C(=O)N/N=C/c3cccnc3)c2)cc1	aSyn 5UTR inh 87, HSP90 refold inh 31, HIF-2a block 71 | HSP90 inh confirm 23 | luciferase ctr inactive | HIF-2a conf 90 | HIF-1a counter inactive
O=C(Nc1ccc(S(=O)(=O)N2CCCCC2)cc1)C1CC(=O)N(Cc2ccccc2)C1 (stereo not drawn)	none (no result: HSP90 refold inh)
CS(=O)(=O)Nc1ccc2c(c1)[C@H]1C[C@H](CC(=O)NCc3ccccc3)O[C@H](CO)[C@H]1O2	none (no result: aSyn 5UTR inh, HSP90 refold inh)
O=C(Nc1nc2ccccc2[nH]1)c1ccc(F)cc1	HSP90 refold inh 35, C8 TRAIL sens 83, TWEAK Fn14 block 69 | HSP90 inh confirm 57 | luciferase ctr 44
O=C(O)c1cccc(N/N=C/c2ccc(-c3ccccc3)cc2)c1	HSP90 refold inh 28 | HSP90 inh confirm 54 | luciferase ctr 67
Cc1ccc(-n2nnc(-c3nccs3)n2)cc1	aSyn 5UTR inh 95, HSP90 refold inh 76, C8 TRAIL sens 87, TROY NFkB inh 66, HIF-2a block 51, TWEAK Fn14 block 94 | HSP90 inh confirm 85 | luciferase ctr 81
